# Assay results published in PubChem BioAssay AID1220 (Sanford-Burnham Center for Chemical Genomics, 2008).
# Among all 190,000 compounds or so, about 1,300 (0.68%) were called active. The list comes from a sample in which actives are over-represented; it also holds similar structures and randomly drawn compounds. Values without a mark were called inactive. No stated cut-off is given here; in the data, active means inhibition above about 50%; inactive means the rest.
# Biological target: Mannose-6-phosphate isomerase (Homo sapiens) (UniProt P34949)
# Sequence (P34949 whole entry, looked up): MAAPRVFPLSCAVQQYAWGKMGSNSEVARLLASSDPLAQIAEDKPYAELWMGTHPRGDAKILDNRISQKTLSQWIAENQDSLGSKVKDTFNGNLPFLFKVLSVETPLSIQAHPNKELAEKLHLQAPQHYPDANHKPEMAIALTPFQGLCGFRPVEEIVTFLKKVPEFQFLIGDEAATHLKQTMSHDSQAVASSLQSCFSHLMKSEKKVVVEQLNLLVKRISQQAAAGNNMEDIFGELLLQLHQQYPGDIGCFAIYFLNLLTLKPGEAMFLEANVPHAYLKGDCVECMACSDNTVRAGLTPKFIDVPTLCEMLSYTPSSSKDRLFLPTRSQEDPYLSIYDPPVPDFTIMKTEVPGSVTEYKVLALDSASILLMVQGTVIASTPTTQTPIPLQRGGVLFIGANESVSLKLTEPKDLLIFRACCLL
# Test: MPI inhibition at elevated mannose 6-phosphate – biochemical, fluorescence intensity, high mannose 6-phosphate, primary screen (AID 1220)
# Conditions: recombinant PMI enzyme, coupled fluorescence intensity; at 20 µM; stronger effect = higher value
row,Compound,inhibition
1,COc1cccc(C2CC(=O)NC3=C2C(=O)CCC3)c1 (centres undefined),-0.9%
2,COc1ccc(S(=O)(=O)NNC(=O)C2CC(c3cccnc3)=NO2)cc1 (centres undefined),-11%
3,COc1cccc2c1C(=O)c1ccc3ccccc3c1C2=O,-81.6%
4,O=C(NCc1cccnc1)Nc1cccc(F)c1,-2.6%
5,CCN1CCc2c(C#N)c(N3CCCCC3)nc(NCc3ccccc3)c2C1,32.5%
6,O=C(CCOc1ccccc1)Nc1cccc(S(=O)(=O)Nc2ccccc2Cl)c1,13.1%
7,Cc1cc(N2CCOCC2)nc2ccc(NC(=S)N3CCN(Cc4ccccc4)CC3)cc12,35.3%
8,Cc1ccc2cc(C=O)c(N(C)C)nc2c1,8.2%
9,Cc1cc(N)ccc1-n1c(C)ccc1C,69.4% (active)
10,COc1ccc(/C=N/c2oc(C)c(C)c2C#N)c(OC)c1,51.5% (active)
11,CCN1CCc2c(OCC(=O)N3CCC(C)CC3)cccc2C1=O,-8.8%
12,C=CCn1c(SCC(=O)Nc2cccc3ccccc23)nc(O)c(CC)c1=O,-3.4%
13,CCOC(=O)c1c(C)n(C)c2ccc(O)c(CN3CCN(C)CC3)c12,54.1% (active)
14,NS(=O)(=O)c1ccc(CCNC(=O)c2ccc(S(=O)(=O)N3CCCCC3)cc2)cc1,-2.8%
15,O=C(Nc1ccccc1N1CCCCC1)c1ccc(-c2cccc(Cl)c2)o1,1.7%
16,COc1ccc(O)c(/C=N/NC(=O)c2ccc(CSc3nc(C)cc(C)n3)cc2)c1,-12.2%
17,CNC(=O)CN1C(=O)c2cccc3cccc1c23,-3.7%

row,Compound,inhibition
1,O=C(Nc1ccc2nsnc2c1)N1CCCCC1,24.1%
2,Cc1ccc2[nH]c3c(c2c1)CCNC3=O,-5.2%
3,Oc1ccccc1NCC(O)Cn1ccc2ccccc21 (centres undefined),55.3% (active)
4,COc1ccc(OCC(=O)N2CCN(c3cccc(C(F)(F)F)c3)CC2)cc1,15.4%
5,COc1ccc(C(=O)Oc2cccc3cccnc23)cc1[N+](=O)[O-],51.9% (active)
6,COC(=O)c1c(-c2ccccc2)csc1NC(=O)C1CC=CCC1C(=O)O (centres undefined),-0.2%
7,CCC(NC(C)C)C(O)c1ccc(O)c2[nH]c(=O)ccc12 (centres undefined),11.5%
8,O=C(CCN1C(=O)COc2ccccc21)NCCC1=CCCCC1,19.9%
9,CC(C)C(=O)NC(c1ccccc1)c1cc([N+](=O)[O-])c2cccnc2c1O (centres undefined),60.9% (active)
10,O=C(NCc1ccncc1)C1=NN(c2ccccc2)C(=O)CC1,-91.4%
11,CNC[C@H](O)c1ccc(O)c(O)c1,59% (active)
12,Nc1nc2c(s1)COc1ccccc1-2,11.1%
13,Cc1ccc(C(=O)OCC(=O)Nc2ccccc2)cc1NC(=O)c1ccco1,-0.6%
14,Cc1nc2ccccn2c1C(=O)NN=C1CCCC1,-5%
15,C/C(=N/NC(=O)c1ccccc1)C(=O)O,33.7%
16,CCOC(=O)c1nn(-c2ccccc2)c(=O)c2c(N)scc12,63.3% (active)
17,O=C(Nc1ccc(S(=O)(=O)NCc2ccccc2)cc1)Nc1ccc2c(c1)OCO2,8.6%
